# Screening data: PubChem, National Center for Advancing Translational Sciences (NCATS)
# 12-LOX inh: Primary qHTS assay for inhibitors of human arachidonate 12S-lipoxygenase (ALOX12): Round 2 | Polyunsaturated fatty acid lipoxygenase ALOX12 (Homo sapiens), P18054 | purified 12hLO, xylenol orange hydroperoxide absorbance | Potency, µM (top dose mostly 108 µM), inactives show at the top dose activity change, negative = inhibition, hits mostly inhibitors | 1.1% of 580,000 active | AID 1671190, 2021; also: potency is read from the fitted curve at half-maximal effect; % is scaled to controls: 0 for no effect and ±100 for the full control effect
# Target sequence (P18054 whole entry, looked up): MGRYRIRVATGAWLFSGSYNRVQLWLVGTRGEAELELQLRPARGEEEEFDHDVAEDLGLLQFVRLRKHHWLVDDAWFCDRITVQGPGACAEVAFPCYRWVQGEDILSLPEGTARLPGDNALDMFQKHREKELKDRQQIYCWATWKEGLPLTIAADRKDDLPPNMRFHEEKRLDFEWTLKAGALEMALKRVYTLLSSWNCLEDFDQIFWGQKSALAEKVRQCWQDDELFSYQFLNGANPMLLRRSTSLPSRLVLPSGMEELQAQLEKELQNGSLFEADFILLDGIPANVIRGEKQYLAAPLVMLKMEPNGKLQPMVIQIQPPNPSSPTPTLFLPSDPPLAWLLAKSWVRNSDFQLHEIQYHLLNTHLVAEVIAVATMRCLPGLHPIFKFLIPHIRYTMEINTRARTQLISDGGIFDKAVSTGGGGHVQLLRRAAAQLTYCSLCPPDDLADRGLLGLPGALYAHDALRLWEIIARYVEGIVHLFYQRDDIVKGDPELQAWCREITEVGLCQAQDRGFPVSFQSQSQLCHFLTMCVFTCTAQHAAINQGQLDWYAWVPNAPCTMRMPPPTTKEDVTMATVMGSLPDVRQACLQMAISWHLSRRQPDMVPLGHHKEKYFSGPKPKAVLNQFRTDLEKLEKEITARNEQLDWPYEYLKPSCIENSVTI
#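 Purified human 12hLO at 150 nM in 25 mM Hepes, 0.01% Triton X-100, pH 7.0, preincubated 15 min at room temperature with compound. Reaction started with 40 uM arachidonic acid, 30 min at room temperature. Hydroperoxide measured by Fe-xylenol orange, 573/405 nm absorbance ratio.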
# Nrf2 activator: qHTS of Nrf2 Activators; AREc32 ARE-luciferase reporter (MCF7-derived line), luminescence, 24 h; Potency, µM (top dose mostly 46.1 µM), for the others: at the top dose activation, actives largely listed as activators; 0.31% of 410,000 active; AID 624171, 2012; also: potency is read from the fitted curve at half-maximal effect; % of control where 0% means no effect; nearly all actives have a fitted effect of over 65% in size
#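 AREc32_Fluc, 1000 cells/well, OPTI-MEM + 5% FBS, o/n 37 deg C 5% CO2; 23 nL cpd by pin tool, 24 hr; Steady-Glo 30 min RT, luminescence.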
# IDH1 R132H inh: qHTS for Inhibitors of mutant isocitrate dehydrogenase 1 (IDH1): qHTS. Isocitrate dehydrogenase [NADP] cytoplasmic (Homo sapiens), O75874. IDH1-R132H enzyme, NADPH consumption, diaphorase/resazurin fluorescence. Potency, µM (highest dose often 76.6 µM), without a hit: top-dose activity change, negative = inhibition, most hits filed as inhibitors. 0.093% of 390,000 active; also: potency is read from the fitted curve at half-maximal effect; % is scaled to controls: 0 for no effect and ±100 for the full control effect; nearly all actives have a fitted effect of over 65% in size
#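 IDH1-R132H (0.5 ug/mL) preincubated 30 min with compound, then NADPH (0.016 mM) and alpha-KG (2 mM) added; 80 min at RT, pH 7.5. Remaining NADPH coupled via diaphorase/resazurin to fluorescence (540/590 nm); concentration-response curves normalized to no-enzyme control.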
# Nrf2 inh: Nrf2 qHTS screen for inhibitors; Potency, µM (titrated, usually from 46 µM), without a hit: at the highest dose activity change, negative = inhibition, usual class: inhibitors; AID 504444, 2011; 2.1% of 360,000 active; A549 ARE-Fluc reporter, luciferase luminescence, 18-24 h; also: potency is read from the fitted curve at half-maximal effect; % is scaled to controls: 0 for no effect and ±100 for the full control effect; nearly all actives have a fitted effect of over 60% in size
#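 Two sequential reads on A549 ARE_Fluc cells exposed to compound for 18-24 h: a CellTiter-Fluor fluorescence read for viability, then a luciferase luminescence read for Nrf2/ARE activity.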
# LDHA block: qHTS assay for inhibitors of human lactate dehydrogenase; L-lactate dehydrogenase A chain (Homo sapiens), P00338; purified LDHA, NADH/diaphorase-resazurin fluorescence; stronger effect = lower value; activity change, % (values are at about 110 or 230 µM); 0.15% of 480,000 active; in the data active = activity change below about -30%; inconclusive = mostly about -25% to -30%;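 also: plate controls were DMSO wells for no effect and wells without enzyme for full effect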
#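 Remaining NADH was detected by diaphorase (0.133 mg/mL) converting 37 µM resazurin to fluorescent resorufin, read at 0 and 20 minutes. The preceding 5-minute room-temperature reaction used 2 nM LDHA, 0.2 mM sodium pyruvate and 0.06 mM NADH at pH 7.4.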
# A549 tox-1: Nrf2 qHTS screen for inhibitors: counterscreen for cytotoxicity | Potency, µM (titrated, usually from 46 µM), for the others: at the highest dose activity change, negative = cytotoxicity, hits mostly inhibitors | A549 ARE-Fluc cells, CellTiter-Fluor viability, 18-24 h | 0.16% of 390,000 active; also: potency is read from the fitted curve at half-maximal effect; % is scaled to controls: 0 for no effect and ±100 for the full control effect
#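 A549 ARE_Fluc cells in 5% FBS OPTI-MEM were exposed to compounds in concentration-response for 18-24 h at 37 deg C. Viability was read by CellTiter-Fluor fluorescence (Ex 405/Em 525) after 30 min, before the luciferase read.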
# FLuc counter 3: Nrf2 qHTS screen for inhibitors: Purified Fluc Biochemical Counterscreen for Hit Validation; Potency, µM (titrated, usually from 57.5 µM), for the others: top-dose activity change, negative = inhibition, actives largely listed as inhibitors; purified firefly luciferase, luminescence inhibition; AID 720522, 2013; 4% of 1,400 active; shares compounds with Nrf2 inh; also: potency is read from the fitted curve at half-maximal effect; % is scaled to controls: 0 for no effect and ±100 for the full control effect; nearly all actives have a fitted effect of over 65% in size
# A549 tox-2: Nrf2 qHTS screen for inhibitors: A549 ARE-Fluc Cytotoxicity Counterscreen for Hit Validation | shares compounds with Nrf2 inh | A549 ARE-Fluc cells, cytotoxicity counterscreen | Potency, µM (titrated, usually from 46.1 µM), inactives show at the top dose activity change, negative = cytotoxicity, most hits filed as inhibitors | 2% of 1,400 active;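 also: potency is read from the fitted curve at half-maximal effect; cells exposed to compounds for 18 to 24 hours; % is scaled to controls: 0 for no effect and ±100 for the full control effect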
# Nrf2 ARE inh: Nrf2 qHTS screen for inhibitors: Nrf2 A549 ARE-Fluc Confirmation Assay for Hit Validation; shares compounds with Nrf2 inh; A549 ARE-firefly luciferase reporter, luminescence; Potency, µM (doses to about 46.1 µM), for inactives: top-dose activity change, negative = inhibition, most hits filed as inhibitors; 74% of 1,400 active; AID 720524, 2013; also: potency is read from the fitted curve at half-maximal effect; % is scaled to controls: 0 for no effect and ±100 for the full control effect; nearly all actives have a fitted effect of over 65% in size
# The depositor's hits bear a star; ? = inconclusive; · = no result given; ! = a repeat was not active; [ ] = another dose, or the depositor's remark. In the library only some 2.7% were active in any assay of this set; here they are far more common. Unless noted, calls follow the shape of the dose curve; as a rule, active = well fitted curve in the direction sought with a large enough effect; inconclusive = small, poorly fitted or top-dose-only effect, or another doubt; inactive = no such curve, though single readings can be large; an effect the other way counts as inactive or inconclusive.
SMILES,12-LOX inh,Nrf2 activator,IDH1 R132H inh,Nrf2 inh,LDHA block,A549 tox-1,FLuc counter 3,A549 tox-2,Nrf2 ARE inh
O=C(Nc1ccc(S(=O)(=O)Nc2ccc(F)cc2)cc1)c1ccc(CN2CCOCC2)cc1,-12%,4%,3%,3.7µM*,-3,-18%,-4%,-8%,·
CCN(CC)Cc1nc(C2(O)CCN(C(=O)CCc3ccccc3)CC2)cs1,85%[176 µM],·,·,·,·,·,·,·,·
CSc1ccc(CN(C)C(=O)CSc2nnc(COc3ccc(Cl)cc3)n2C)cc1,?,·,·,·,14,·,·,·,·
COCCn1c(=O)[nH]c2cc(C(=O)N3CCN(c4ccc(Cl)cc4)CC3)ccc2c1=O,-5%,0%,17%,5.8µM*!,-5,-23%,1%,-11%,?
CCn1ncc(/C=C/C(=O)Nc2c(C)nn(Cc3ccc(Cl)cc3Cl)c2C)c1C,13%,8%,5%,5.8µM*,2,?,-10%,-23%,·
COC(=O)c1sc(S(=O)(=O)Nc2cccc(Cl)c2Cl)c(C(=O)OC)c1C,?,·,·,·,-6,·,·,·,·
CO[C@H]1/C=C/O[C@@]2(C)Oc3c(C)c(O)c4c(O)c(c(C=NN5CCN(C)CC5)c(O)c4c3C2=O)NC(=O)/C(C)=C\C=C\[C@H](C)[C@H](O)[C@@H](C)[C@@H](O)[C@@H](C)[C@H](OC(C)=O)[C@@H]1C,?,0%,0%,4.1µM*,-14,?,-10%,?,4.6µM*
Cc1cc(C)c(S(=O)(=O)N2CCN(Cc3coc(-c4cccs4)n3)CC2)c(C)c1,4%,·,·,·,3,·,·,·,·
Cc1cc2nc(-c3cccc(Br)c3)c(Cc3ccsc3)n2c(C)c1Br,-10%,28%,·,·,3,·,·,·,·
COc1ccc(NC(=O)COC(=O)Cn2cnc3ccccc32)cc1,0%,-1%,2%,10%,-1,10%,·,·,·
Oc1cccc2c(CC(O)c3c[nH]c4ccccc34)ccnc12 (centres undefined),·,·,·,·,·,·,-15%,-29%,4.1µM*
O=C(Nc1ccc(S(=O)(=O)N2CCCC2)cc1)c1ccc(CN2CCOCC2)cc1,-15%,5%,10%,4.1µM*,-11,-14%,-2%,-8%,8.2µM*
CCOC(=O)c1sc(NC(=O)c2cccc(S(=O)(=O)N3CCc4ccccc43)c2)c(C#N)c1C,?,0%,-6%,5.8µM*,-3,?,-18%,?,2.9µM*
CCOC(=O)CCCNC(=O)COC(=O)c1cc(-c2cccs2)nc2ccccc12,-25%,·,·,·,7,·,·,·,·
Cc1ccc(C)c(NC(=O)Cc2c[nH]c3ccccc23)c1,?,·,·,·,2,·,·,·,·
CC12CCC(=O)C=C1CCC1C2C(O)CC2(C)C1CCC2(O)C(=O)COC(=O)COCC(=O)O (centres undefined),-1%,2%,-3%,0.29µM*,-5,-6%,2%,-12%,0.073µM*
COc1cc2c(cc1OC)CN(Cc1cc(=O)c(OCc3c(Cl)cccc3Cl)co1)CC2,-2%,·,·,·,9,·,·,·,·
CN(Cc1ccc(OC(F)F)cc1)C(=O)c1cccc(S(=O)(=O)N2CCN(Cc3ccccc3)CC2)c1,18%,0%,-11%,6.5µM*,1,-17%,-1%,-23%,6.5µM*
CCC(=O)NC(c1ccc(OC)c(OC)c1)c1cc(Cl)c2cccnc2c1O (centres undefined),-13%,1%,8%,5.8µM*,11,?,1%,-20%,6.5µM*
Cc1cccc(N2CCN(C(=O)C3CCC(CNS(=O)(=O)c4cccs4)CC3)CC2)c1C (centres undefined),7%,3%,-2%,6.5µM*,0,-20%,0%,-17%,8.2µM*
Cn1c(=O)c2[nH]c(CCCCCCCCc3nc4ccccc4[nH]3)nc2n(C)c1=O,?,6%,1%,8.2µM*,-2,-21%,0%,-17%,·
CCCOC(=O)COc1ccc2c(=O)c(-c3ccccc3OC)c(C(F)(F)F)oc2c1,?,·,·,·,1,·,·,·,·
Cc1ccc(S(=O)(=O)N(C)Cc2ccc(C(=O)N/N=C/c3ccc(OC(F)F)cc3OC(F)F)cc2)cc1,-11%,3%,-1%,9.2µM*,-9,-2%,2%,-7%,4.6µM*
CCOc1ccc2nc(NS(=O)(=O)c3cccs3)sc2c1,4%,1%,0%,?,-3,-3%,·,·,·
Cc1ccc(-c2nnc(-c3cccc(Br)c3)o2)cc1,0%,?,3%,?,-2,10%,·,·,·
CCCNc1nc2c(c(=O)n(C)c(=O)n2C)n1CCC(C)C,414%,3%,0%,9.2µM*,-4,-20%,2%,-5%,?
CCOC(=O)/C=c1/s/c(=C/c2ccsc2)c(=O)n1C,-30%,·,·,·,-1,·,·,·,·
COc1ccc(C(=O)Nc2ccc(Cl)c(S(=O)(=O)Nc3ccccc3OC)c2)cc1,-17%,0%,1%,7.3µM*,-1,-12%,?,-10%,9.2µM*
Cc1ccc(N2CC(c3nc4ccccc4n3CCC3CCCCC3)CC2=O)cc1 (centres undefined),-14%,-1%,-7%,9%,-7,-3%,·,·,·
